# ClpP mod: qHTS Assay for Activators of ClpP | ATP-dependent Clp protease proteolytic subunit (Bacillus subtilis (strain 168)), P80244 | purified B. subtilis ClpP, FRET peptide cleavage, 20 min | Potency, µM (series often up to 57.5 µM), for inactives: at the highest dose activity change, negative = active | 340,000 tested, 1.9% active; active = well fitted falling curve with a large enough effect; inconclusive = small, poorly fitted or top-dose-only effect; inactive = no such curve, though single readings can be large or run the other way; note: the source files actives as falling curves though it sought activators and does not explain the sign; nearly all actives have a fitted effect of over 65% in size
#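 Buffer: 100 mM Tris/HCl pH8, 100 mM KCl, 0.05% low protease BSA, 2.5% glycerol, 0.01% Tween-20. ClpP 10 microg/mL final; 20 min RT; delta FRET normalized to ADEP and DMSO controls.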
# DT40 TDP1 no CPT: qHTS for Inhibitors of human tyrosyl-DNA phosphodiesterase 1 (TDP1): qHTS in cells in absence of CPT; DT40 Tdp1-/- hTDP1 cells, no CPT, ATP luminescence, 48 h; Potency, µM (top dose mostly 46.2 µM), without a hit: at the highest dose activity change, negative = growth inhibition, actives largely listed as inhibitors; 420,000 tested, 15% active; AID 686978, 2013; note: % is set by controls: 0 for no effect and ±100 for the full control effect; nearly all actives have a fitted effect of over 55% in size
#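 Chicken DT40 Tdp1-/- cells complemented with human TDP1, screened without camptothecin (DMSO vehicle only), 400 cells/well. Compounds pin-transferred, cells incubated at 37 °C for at least 48 hr. Growth read as ATP-dependent luminescence (CellTiter-Glo, 30 min at RT).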
# TDP1 inh: TDP1 (human) enzyme inhibition | AID 485290 | 350,000 tested, 0.28% active | Q9NUW8 | recombinant TDP1, AlphaScreen DNA substrate cleavage | Potency, µM (highest dose often 130 µM), without a hit: at the top dose activity change, negative = inhibition, usual class: inhibitors; note: % is set by controls: 0 for no effect and ±100 for the full control effect; nearly all actives have a fitted effect of over 40% in size
# Target sequence (Q9NUW8 whole entry, looked up): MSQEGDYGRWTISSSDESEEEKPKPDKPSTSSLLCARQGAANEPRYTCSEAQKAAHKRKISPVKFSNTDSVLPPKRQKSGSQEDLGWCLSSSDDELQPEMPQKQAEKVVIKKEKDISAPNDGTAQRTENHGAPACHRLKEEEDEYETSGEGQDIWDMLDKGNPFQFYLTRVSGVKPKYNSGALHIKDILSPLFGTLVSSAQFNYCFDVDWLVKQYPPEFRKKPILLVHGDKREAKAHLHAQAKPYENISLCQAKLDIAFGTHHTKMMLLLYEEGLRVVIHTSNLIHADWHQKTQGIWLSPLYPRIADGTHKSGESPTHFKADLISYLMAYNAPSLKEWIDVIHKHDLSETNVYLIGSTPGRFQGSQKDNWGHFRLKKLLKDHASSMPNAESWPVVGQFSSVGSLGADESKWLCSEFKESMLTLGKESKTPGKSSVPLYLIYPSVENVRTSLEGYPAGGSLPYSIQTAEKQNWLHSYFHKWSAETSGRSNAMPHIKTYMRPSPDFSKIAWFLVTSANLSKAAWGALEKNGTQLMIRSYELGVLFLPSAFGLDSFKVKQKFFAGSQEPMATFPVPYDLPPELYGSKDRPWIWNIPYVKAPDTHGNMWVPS
#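 Enzyme-compound mixtures sat 15 min at room temperature, followed by a 5 min reaction with 15 nM final substrate and 10 min with AlphaScreen beads. Recombinant human Tdp1 was used at 1 nM final.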
# DT40 TDP1 CPT: DT40-hTDP1 cell growth loss with CPT; chicken DT40 Tdp1-/-;hTDP1 cells + 20 nM CPT, ATP luminescence, 48 h; Potency, µM (highest dose often 46.2 µM), inactives show top-dose activity change, negative = growth inhibition, hits mostly inhibitors; 420,000 tested, 12% active; note: % is set by controls: 0 for no effect and ±100 for the full control effect; nearly all actives have a fitted effect of over 55% in size
#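 Chicken DT40 Tdp1-/- cells complemented with human TDP1, 400 cells/well, exposed to compounds plus 20 nM camptothecin for at least 48 h at 37 C; viability read as ATP content by CellTiter-Glo luminescence.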
# * hit, by the source's call; ? = inconclusive; / = no result shown. An excerpt weighted towards active compounds, which were near 17% of everything screened. Unless noted, calls come from the whole dose curve; as a rule, active = well fitted curve in the direction sought with a large enough effect; inconclusive = small, poorly fitted or top-dose-only effect, or another doubt; inactive = no such curve, though single readings can be large; an effect the other way counts as inactive or inconclusive. Potency is the fitted concentration of half-maximal effect.
SMILES,ClpP mod,DT40 TDP1 no CPT,TDP1 inh,DT40 TDP1 CPT
C[C@@H]1CN([C@H](C)CO)C(=O)c2cccc(NS(=O)(=O)c3cccs3)c2O[C@H]1CN(C)Cc1ccccc1,-3%,12µM*,4%,12µM*
Cn1c(CCc2ccccc2)n[nH]c1=S,-1%,12%,/,1%
O=S1(=O)N[C@@H](Cc2ccccc2)COc2cc(N3CC[C@H](O)C3)ccc21,0%,?,/,10%
Cc1ccc(OCC(=O)c2c(O)c3ccccc3oc2=O)cc1C,-10%,15µM*,-4%,?
CC1=C(C(=O)Nc2ccc(C)cn2)C(c2cnn(C)c2)C2=C(CCCC2=O)N1 (stereo not given),6.3µM*,-2%,3%,-6%
Cc1ccccc1CN1C(=O)c2ccccc2Sc2ccc(C(=O)NC3CCCCC3)cc21,-2%,16µM*,5%,15µM*
CC(C)C(NS(=O)(=O)c1ccccc1)C(=O)OCc1cc([N+](=O)[O-])cc2c1OCOC2 (stereo not given),32µM*,?,4%,-25%
COc1ccc(OC)c(S(=O)(=O)Nc2cccc(-c3ccc(N4CCCCC4)nn3)c2)c1,0%,-28%,-2%,-3%
CCNC(=O)CN1C(=O)NC2(CCOc3ccccc32)C1=O (stereo not given),/,-6%,7%,13%
CN(CC(=O)N1CCCC1)S(=O)(=O)c1ccc2ccccc2c1,/,21µM*,3%,?
CC1CCN(c2nc3ccc(C(=O)NCCc4ccc(S(N)(=O)=O)cc4)cc3s2)CC1,0%,-9%,8%,7%
COc1ccc(S(=O)(=O)N2CCC(N3CCN(c4ccccc4OC)CC3)CC2)cc1,/,5%,-12%,1%
CCN(CC)CCOC(=O)c1ccc(NC(=O)CSc2nnc(-c3cccs3)n2CC)cc1,1%,2%,/,-15%
Brc1ccc(-c2nc3c4ccccc4ccn3c2Cc2ccccc2)cc1,-29%,8.2µM*,/,16µM*
COc1ccc(N2CC(O)=C(c3nc4ccccc4s3)C2=N)cc1,-24%,-15%,2%,-27%
CCOC(=O)c1c(S(=O)(=O)NCC(=O)Nc2ccc(C)c(N(C)C)c2)c(C)n(C)c1C,3%,-10%,5%,6%
CCCc1cc(=O)oc2cc(C)cc(OCC(=O)NCc3ccccn3)c12,4%,-18%,4%,18µM*
COc1cccc(-c2ccc(-c3noc(-c4ccccc4F)n3)c(OC)n2)c1,14µM*,-19%,-9%,?
O=C(C1CCN(c2ncnc3c2sc2cccc(F)c23)CC1)N1CCOCC1,-27%,29µM*,1%,12µM*
CCOc1ccc(S(=O)(=O)NCc2ccccn2)cc1NC(=O)c1ccccc1F,/,0.65µM*,3%,0.65µM*
Cc1ccc(C2c3[nH]c4ccccc4c3CCN2C(=O)CCc2ccccc2)cc1 (stereo not given),-7%,21µM*,8%,?
Cc1onc(-c2ccccc2)c1C(O)c1ccc(F)cc1 (stereo not given),-1%,-5%,/,-6%
CCN1CCn2c3c(c4cc(C)ccc42)CCCC31 (stereo not given),28µM*,23µM*,1%,?
CC(C)(C)OC(=O)N(CCc1ccccc1)Cc1ccccc1OCc1cccc(NC(=O)C2CCC2)c1,0%,13µM*,/,16µM*
O=C(NC(=S)NNC(=O)c1ccccc1O)c1cccc([N+](=O)[O-])c1,/,23µM*,/,23µM*
SMILES,ClpP mod,DT40 TDP1 no CPT,TDP1 inh,DT40 TDP1 CPT
Cc1ccccc1NC(=O)CSCc1nc(N)nc(Nc2ccccc2C)n1,/,-2%,-3%,-14%
COCOCCn1cc(CN2CCS(=O)(=O)N(Cc3ccc(-c4ccccc4)cc3)C(C(C)C)C2=O)nn1 (stereo not given),0%,23µM*,/,?
CCC(C(=O)OC(C)C)c1ccc2ccccc2c1 (stereo not given),-3%,-16%,-19%,?
C=CCn1c(SCCC(=O)O)nnc1-c1cccs1,28µM*,-21%,2%,3%
CSc1ccc(C(=O)C2CCCN(Cc3cccn3-c3cccnc3)C2)cc1 (stereo not given),/,5.2µM*,5%,4.6µM*
COc1cc2nc(N3CCCN(C)CC3)nc(NC3CCN(Cc4ccccc4)CC3)c2cc1OC,4%,4µM*,/,2.5µM*
COc1cccc(CCN2CCC(CNS(=O)(=O)c3cc(-c4cc(C)no4)ccc3C)CC2)c1,0%,?,4%,?
CC(C)=CCN1CCN(Cc2cc(CC(C)C)n[nH]2)CC1CCO (stereo not given),/,-10%,10%,-16%
O=[N+]([O-])c1ccc(S(=O)(=O)Nc2ccc(-c3ccccc3)cc2)cc1,-3%,13µM*,/,?
CC1(C)CC(=O)C=C(N2CCN(C3=CC(=O)CC(C)(C)C3)CC2)C1,/,/,-4%,/
CN(C)S(=O)(=O)c1ccc(NC(=O)c2cc(-c3cccs3)nc3ccccc23)cc1,16µM*,15µM*,1%,?
CCOC(=O)Cn1c(=O)oc2cc(S(=O)(=O)N3CCC(C(=O)OCC)CC3)ccc21,1%,3%,-1%,7%
CC(=O)Nc1ccc(OCCOc2ccc(/C=C3\C(=N)N4N=C(C)SC4=NC3=O)cc2)cc1,/,-36%,/,-2%
COc1cc(OC)cc(C(=O)NNC(=S)NC2CC2)c1,0%,?,0%,11%
CC(C)Sc1ncnc2[nH]ncc12,-2%,?,/,-29%
CCC(CC)C(=O)NCCc1cc2c(C)ccc(C)c2[nH]c1=O,-6%,3%,/,9%
COCc1nnc(SCC(=O)NCc2ccccc2)n1-c1ccccc1,0%,2%,4%,-1%
CCCCC(=O)O[C@@]1(C(=O)CO)C(C)CC2C3CCC4=CC(=O)C=C[C@@]4(C)[C@]3(F)C(O)C[C@]21C (stereo not given in full),/,-20%,8%,-24%
O=c1cccc2n1Cc1cc3ccccc3nc1-2,4%,?,5%,?
CCSc1nnc(SCC(=O)NC2CCCCC2)s1,2%,5%,1%,-12%
Cc1cc(N2O[C@]34C=C[C@]25C[C@@H](O)CC[C@]5(C)C3CC[C@]2(C)[C@@H]([C@H](C)/C=C/[C@H](C)C(C)C)CC[C@H]24)no1 (stereo not given in full),3%,9.2µM*,/,12µM*
CC(C)(C)c1ccc(-c2nc(C#N)c(NCCCn3ccnc3)o2)cc1,/,?,12%,?
Clc1nccc2c1ccc1ccccc12,-14%,4%,-1%,-13%
Cc1ccc(-n2c(=O)c3oc4ccccc4c3n(Cc3ccccc3)c2=O)cc1C,-19%,13µM*,0%,21µM*
C[C@H]1CN([C@@H](C)CO)C(=O)c2cccc(NC(=O)Nc3ccc(C(F)(F)F)cc3)c2O[C@@H]1CN(C)S(=O)(=O)c1ccc(Cl)cc1,2%,8.2µM*,3%,7.3µM*
CCN(C(=O)CSc1nnc(-c2cc3occc3n2C)n1-c1ccccc1C)c1ccccc1,-5%,-27%,1%,-22%
Cc1c(Cl)cccc1-n1ncc(C(=O)NC2CCCC2)c1C1CCN(C(=O)OC(C)(C)C)CC1,1%,21µM*,3%,?

# From PubChem BioAssay
